The values below come from PubChem BioAssay (NCATS).

Each structure is given as a SMILES string. Results filed as inconclusive are left out. A number with no mark means an inactive call. Calls of active or inactive are those of the source. Calls follow the shape of the dose curve; as a rule, active = well fitted cell-killing curve with a large enough effect; inconclusive = small, poorly fitted or top-dose-only effect, or effect the other way; inactive = flat fitted curve, though single readings scatter. Where a SMILES comes first, the peptide text is derived from it. [ ]: non-standard residue; d: D form. pGlu = O=C1CC[C@@H](C(=O)O)N1; Thz = O=C(O)[C@@H]1CSCN1
% is scaled to controls: 0 for no effect and ±100 for the full control effect; potency is read from the fitted curve at half-maximal effect.

The subject of the experiment is CAOV3. The experiment can be described thus: Primary qHTS to identify gynecologic anti-cancer compounds using libraries of approved drugs and bioactive compounds (AID 1345084). Also: nearly all actives have a fitted effect of over 55% in size. Conditions: Gynecologic cancer cell panel viability, ATPlite luminescence, 48 h; series mostly up to 57.5 µM; activity change, negative = cytotoxicity: at the top concentration. An excerpt:
National Center for Advancing Translational Sciences [NCATS] Assay Overview: Chemotherapeutic drug responses vary from cancer to cancer and from patient to patient. These variations could be caused by a number of factors including patient genomic background, tumor mutations, tumor heterogeneity, and aspects of drug treatment. Chemotherapeutic drug resistance is also a common issue and can lead to ineffective treatment and patient death. Here we have profiled the cell killing effects of thousands of compounds to characterize the responses in three gynecological cancers, identify cancer-selective compounds, and understand the diversity of responses to these compounds from pan-cancer suppressors to single cell line selective compounds. In this assay, we screened a 7,914 compound drug library that included approved drug and bioactive compounds in six ovarian, three cervical, and […] placental cancer cell lines using the ATPlite assay for cell viability. […] The cervical cancer cell lines included HeLa, Ca Ski, and C-33 A. The placental cancer cell lines included JEG-3. HEK 293T cells were used as the control cell line to determine the selectivity index. ATPlite is a luminescence based assay reliant on the conversion of a luciferase substrate to light in the presence of ATP. As a cytotoxic compound will suppress growth and decrease the number of cells, the concentration of ATP will decrease, and less light signal will be detected in the well.
Assay Protocol Summary: 1,000 cells in 4 uL of media were dispensed into white, solid bottom 1536-well plates using a Multidrop Combi (Thermo Scientific). The Assay plates were incubated for 16 hours at 37 C with 5% CO2 in assay plates, followed by the addition of 23 nL of DMSO or drug dissolved in DMSO. Each compound was assayed in five concentrations (0.092, 0.46, 2.3, 11.5, and 57.5 uM), using the automated Wako 1536 Pin Tool workstation and incubated at 37 C with 5% CO2 48 hours. 4 uL of ATPlite, the ATP monitoring reagent, was then added to the each well of the assay plates using the Multidrop Combi reagent dispenser followed by incubation for 15 minutes at room temperature. The resulting luminescence was measured using the ViewLux plate reader.
Background: Quantitative high-throughput screening tests each substance at several concentrations.
For `COC(=O)C1=C(C)NC(C)=C(C(=O)OC)C1c1cccc(NC(=O)NCCCN2CCC(c3cccc(OC)c3)CC2)c1`, the Potency was 22.4 µM (active).
Consider `O=C(Nc1ccc(C(=O)O)c(O)c1)c1ccccc1`, for which the “activity change, negative = cytotoxicity” value was -7.41%.
For `CN1[C@@H]2CC[C@H]1CC(OC(=O)C(CO)c1ccccc1)C2` (stereo not given in full), the “activity change, negative = cytotoxicity” value is 9.15%.
Consider `C/C(=N\O)c1ccc(OCC(=O)N2CCCCC2)cc1`, for which the “activity change, negative = cytotoxicity” value was 9.58%.
Consider `COC(=O)C1=C(C)NC(C)=C(C(=O)OCC(C)=O)C1c1ccccc1[N+](=O)[O-]` (stereo not given), for which the “activity change, negative = cytotoxicity” value was -1.11%.
Consider `CCOC(=O)c1ccccc1O`, for which the “activity change, negative = cytotoxicity” value is -11.2%.
For the compound `CC(C(=O)O)c1ccc2c(c1)[nH]c1ccc(Cl)cc12` (stereo not given), the “activity change, negative = cytotoxicity” value is 14.2%.
Take `O=C1CC[C@@H](C(=O)N2CSC[C@H]2C(=O)O)N1` ([pGlu]-[Thz]-OH): the “activity change, negative = cytotoxicity” value was 3.59%.
Still for that read-out and setting: as for `O=C(O)c1ccccc1Nc1cccc(C(F)(F)F)c1`, the figure is 6.06%; as for `COC(=O)[C@H]1[C@H]2C[C@@H]3c4[nH]c5cc(OC)ccc5c4CCN3C[C@H]2C[C@@H](OC(=O)/C=C/c2cc(OC)c(OC)c(OC)c2)[C@@H]1OC`, 19.2% [at 25.3 µM]; as for `CC1(C)[C@@H](O)CC[C@]2(C)[C@H]3C(=O)C=C4[C@@H]5C[C@@](C)(C(=O)O)CC[C@]5(C)CC[C@@]4(C)[C@]3(C)CC[C@@H]12`, 4.05%.
Regarding `O=C1CN(/N=C/c2ccc([N+](=O)[O-])o2)C(=O)N1`, the “activity change, negative = cytotoxicity” value is -8%.
The same measure, in the same setting: the result for `O=C(O)c1cc(O)c(O)c(O)c1` reads 3.18%; that for `CC1(C)S[C@@H]2[C@H](NC(=O)[C@H](N)c3ccc(O)cc3)C(=O)N2[C@H]1C(=O)O`, 4.85%.
For the compound `CC(C)(C)c1nnc(NS(=O)(=O)c2ccc(N)cc2)s1`, the “activity change, negative = cytotoxicity” value was 7.23%.
For `O=C(Nc1ccc2c(c1)CCN(Cc1ncn[nH]1)C2)c1ccccc1-c1ccc(C(F)(F)F)cc1`, the “activity change, negative = cytotoxicity” value is 17.8%.
As for `NCCO`, the “activity change, negative = cytotoxicity” value was 1.86% [at 116 µM].
In the case of `Cc1ccc2c(n1)Oc1ccc(C(C)C(=O)OCC(=O)N(C)C)cc1C2` (stereo not given), the Potency result was “inactive”.
Regarding `O=C(/C=C/c1ccccc1)NCCO`, the “activity change, negative = cytotoxicity” value is -23.4%.
Same read-out and setting: as for `C[C@H](O)[C@H](O)[C@H]1CNc2nc(N)[nH]c(=O)c2N1`, the figure is -0.53%; as for `C#C[C@]1(O)CC[C@H]2[C@@H]3CCc4cc(O)ccc4[C@H]3CC[C@@]21C`, -22%; as for `CC1(C)S[C@@H]2[C@H](NC(=O)[C@H](N)c3ccccc3)C(=O)N2[C@H]1C(=O)O`, -8.24%.
As to `Cc1c(Nc2ncccc2C(=O)O)cccc1C(F)(F)F`, the “activity change, negative = cytotoxicity” value was -26.5%.
With `CC(=O)SCC(CC(=O)c1ccc(C)cc1)C(=O)O` (stereo not given), the “activity change, negative = cytotoxicity” value was 30.1%.
On the same count and under the same terms, as for `O=C(O)Cc1ccc2c(c1)C(=O)c1ccccc1CO2`, the figure is 17.6%; as for `CCCOC(=O)c1ccc(O)cc1`, -2.68% [at 116 µM]; as for `Cc1onc(-c2c(F)cccc2Cl)c1C(=O)N[C@@H]1C(=O)N2[C@@H]1SC(C)(C)[C@@H]2C(=O)O`, -7.67%.
On the same count and under the same terms, as for `NS(=O)(=O)c1ccc(-n2nc(C(F)(F)F)cc2-c2ccc(Cl)cc2)cc1`, the figure is -5.6%; as for `O=C(O)CC1CC(c2ccccc2)=NO1` (stereo not given), -2.51% [at 25.3 µM].
Same read-out and setting: as for `COc1cc(/C=C/C(=O)N2CCN(CC(=O)N3CCCC3)CC2)cc(OC)c1OC`, the figure is 22.6%; as for `CN(C)CCn1nnnc1SCC1=C(C(=O)O)N2C(=O)[C@@H](NC(=O)Cc3csc(N)n3)[C@H]2SC1`, -5.49%.
For the compound `Cc1cc(O)c2ccccc2c1O`, the “activity change, negative = cytotoxicity” value was 13.7%.
As for `c1ccc2sc(SN3CCOCC3)nc2c1`, the “activity change, negative = cytotoxicity” value was 3.71%.
As to `O=C(O)Cc1ccc(-c2ccccc2)cc1`, the “activity change, negative = cytotoxicity” value is 1.8%.
On to `Nc1ccc(O)c([N+](=O)[O-])c1`, for which the “activity change, negative = cytotoxicity” value is 19.5% [at 116 µM].
`Cc1ccc(C(=O)c2ccc(CC(=O)O)n2C)cc1`: the “activity change, negative = cytotoxicity” value was -4.49%.
Regarding `CCCCCCCCCCCCOCCO`, the “activity change, negative = cytotoxicity” value was -0.376%.
`S=c1[nH]c2ccccc2s1`: the “activity change, negative = cytotoxicity” value was 3.16% [at 116 µM].
Regarding `CC1(C)S[C@@H]2[C@H](NC(=O)[C@H](NC(=O)N3CCN(S(C)(=O)=O)C3=O)c3ccccc3)C(=O)N2[C@H]1C(=O)O`, the “activity change, negative = cytotoxicity” value was 2.92%.
Regarding `CNC(=O)c1c(I)c(NC(=O)CCCCC(=O)Nc2c(I)c(C(=O)O)c(I)c(C(=O)NC)c2I)c(I)c(C(=O)O)c1I`, the “activity change, negative = cytotoxicity” value is 1.23%.
